# Laboratory results: PubChem BioAssay AID651957 (The Scripps Research Institute Molecular Screening Center, 2012)
# Among all 370,000 compounds or so, about 620 (0.17%) were called active.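 Rule for the calls: active = inhibition above the mean inhibition of all tested compounds plus 3 SD, set per campaign (cut at about 52% in these data); inactive = the rest.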 The entries come from a sample that favours actives as a whole.
# Molecular target: Nuclear receptor coactivator 2 (Homo sapiens) (UniProt Q15596)
# Assay: inhibition of GAL4-SRC2 driven luciferase reporter, primary screen, SRC2 inhibitor project, cell-based, luminescence (AID 651957);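 note: 0% = DMSO treated cells and 100% = cells given Gossypol at 36 µM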
# Conditions: HEK293 GAL4-SRC2 luciferase reporter, at 9 µM, active compounds read high
# Nuclear receptor coactivator 2 (Homo sapiens), sequence (Q15596 whole entry, looked up, the tested form may be a part): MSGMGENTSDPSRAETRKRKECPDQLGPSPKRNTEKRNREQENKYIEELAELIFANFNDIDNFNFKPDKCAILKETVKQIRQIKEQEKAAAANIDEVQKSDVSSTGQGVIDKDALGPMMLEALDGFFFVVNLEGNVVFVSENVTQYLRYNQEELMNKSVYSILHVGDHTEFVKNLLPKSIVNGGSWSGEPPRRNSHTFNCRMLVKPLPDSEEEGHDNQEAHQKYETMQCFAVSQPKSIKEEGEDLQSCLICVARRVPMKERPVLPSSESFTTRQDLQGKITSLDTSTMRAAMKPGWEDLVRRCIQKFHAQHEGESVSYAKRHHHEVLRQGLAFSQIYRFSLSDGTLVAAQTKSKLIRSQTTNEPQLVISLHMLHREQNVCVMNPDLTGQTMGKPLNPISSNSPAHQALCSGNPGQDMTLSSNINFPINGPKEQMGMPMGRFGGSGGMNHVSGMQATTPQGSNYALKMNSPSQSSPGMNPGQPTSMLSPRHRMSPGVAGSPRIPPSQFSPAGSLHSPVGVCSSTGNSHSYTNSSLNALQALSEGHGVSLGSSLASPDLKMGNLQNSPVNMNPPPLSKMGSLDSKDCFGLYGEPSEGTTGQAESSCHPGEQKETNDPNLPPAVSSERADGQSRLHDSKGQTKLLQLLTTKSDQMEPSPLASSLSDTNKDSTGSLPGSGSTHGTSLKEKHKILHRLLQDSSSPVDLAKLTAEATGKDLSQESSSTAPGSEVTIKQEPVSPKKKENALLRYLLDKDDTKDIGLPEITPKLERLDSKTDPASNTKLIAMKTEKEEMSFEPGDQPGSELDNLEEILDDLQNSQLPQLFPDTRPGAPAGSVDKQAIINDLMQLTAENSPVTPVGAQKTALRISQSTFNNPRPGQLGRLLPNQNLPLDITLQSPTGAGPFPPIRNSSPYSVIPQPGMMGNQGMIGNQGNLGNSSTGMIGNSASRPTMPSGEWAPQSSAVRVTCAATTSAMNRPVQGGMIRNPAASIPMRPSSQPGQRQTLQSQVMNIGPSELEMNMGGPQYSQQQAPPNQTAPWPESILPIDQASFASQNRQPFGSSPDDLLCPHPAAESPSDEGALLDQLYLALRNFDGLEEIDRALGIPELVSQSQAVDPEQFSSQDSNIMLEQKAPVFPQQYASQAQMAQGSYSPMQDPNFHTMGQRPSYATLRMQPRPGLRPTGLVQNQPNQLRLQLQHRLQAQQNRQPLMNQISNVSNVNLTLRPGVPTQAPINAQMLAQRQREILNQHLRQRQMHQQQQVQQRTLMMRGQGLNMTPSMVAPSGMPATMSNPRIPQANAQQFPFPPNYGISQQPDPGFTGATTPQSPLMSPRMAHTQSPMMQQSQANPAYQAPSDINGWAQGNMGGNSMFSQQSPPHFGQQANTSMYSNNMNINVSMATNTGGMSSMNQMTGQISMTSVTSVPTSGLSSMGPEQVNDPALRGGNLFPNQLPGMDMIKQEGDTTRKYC
row,Structure (SMILES),inhibition
1,O=C1C=C(c2ccccc2)CCC1,-5.31% (inactive)
2,COC(=O)[C@@H]1C[C@@]2(O)[C@@H](O)[C@@H](O)[C@@H](O)C[C@H]2N1Cc1ccc(C)s1,-14.3% (inactive)
3,CC(C)(C)c1ccc(CSc2nnc(-c3cccs3)o2)cc1,-21.4% (inactive)
4,COc1ccc(OC)c(CNC(=O)c2cc(=O)[nH]c3ccc(S(=O)(=O)N4CCCC4)cc23)c1,-15.1% (inactive)
5,COc1ccccc1CNC(=O)C1CCN(S(=O)(=O)c2ccc3c(c2)OCCO3)CC1,-1.43% (inactive)
6,CC(C)(C)OC(=O)NCc1cc(F)ccc1/C=C/S(=O)(=O)NCCc1ccccc1,4.87% (inactive)
7,COC(=O)C1=C(C)N(Cc2ccc(C(F)(F)F)cc2)C(=NCc2ccc(C(F)(F)F)cc2)NC1c1cccc(Cl)c1 (stereo unspecified),-4.35% (inactive)
8,COc1ccc(Nc2ncnc3ccc(Br)cc23)c(OC)c1,86.6% (active)
9,O=C(O)C1C2C=CC(C2)C1C(=O)N1CCN(CCO)CC1 (stereo unspecified),-0.51% (inactive)
10,CC(CCN1CCC(C(O)(c2ccccc2)c2ccccc2)CC1)Oc1ccc(Cl)cc1 (stereo unspecified),-21.2% (inactive)
11,CC1(C)CC2CC(C)(CN2c2ncnc3ccc(Br)cc23)C1 (stereo unspecified),17.4% (inactive)
12,O=C(OC12CCCN(C1)/C(=C/c1ccccc1)C2)c1ccco1 (stereo unspecified),9.76% (inactive)
13,COc1cccc(NC(=O)N(C)C[C@@H]2OCc3cn(nn3)CCCC(=O)N([C@@H](C)CO)C[C@H]2C)c1,-2.21% (inactive)
14,O=C(OC12CC3CC(CC(C3)C1)C2)c1ccc(NCc2cc(O)ccc2O)cc1,84.2% (active)
15,C=CCN=C1NC(c2cccc(C(F)(F)F)c2)C(C(=O)OC)=C(C)N1C (stereo unspecified),-11.9% (inactive)
16,Cc1nnc(SCC(=O)N2c3ccccc3C(C)(c3ccc(Cl)cc3)CC2(C)C)s1 (stereo unspecified),-11.4% (inactive)
17,CCOC(=O)CNc1nc(Cl)nc(Nc2ccc(OC)cc2OC)n1,-23.9% (inactive)
18,C=CCn1c(SCC(N)=O)nnc1-c1ccccc1OC,-9.59% (inactive)
19,Cc1c(C(C)c2ccccc2O)[nH]c2ccccc12 (stereo unspecified),-18.6% (inactive)
20,COC(=O)[C@]12C[C@H](CC(=O)N3CCN(C(=O)C4CC4)CC3)C(=O)N(CCC3=CCCCC3)C1=C[C@H](C(C)C)O[C@@H]2C1CC1,-0.28% (inactive)
21,Cc1ccc(CS(=O)(=O)CCC(=O)NC2CC2)cc1,-50% (inactive)

row,Structure (SMILES),inhibition
1,CC(C)N1CCCCC(NC(=O)c2ccc3ccccc3c2)C1=O (stereo unspecified),-10% (inactive)
2,Cc1ccccc1NC(=O)Cn1nnc(-c2ccccc2F)n1,11.4% (inactive)
3,Cc1sc2nc(SCC(=O)c3ccc(O)c(O)c3)n(Cc3ccco3)c(=O)c2c1C,8.73% (inactive)
4,COc1ccc(C2=CN(Cc3ccccc3)C(c3ccc(OC)cc3)CC2=O)cc1 (stereo unspecified),12.8% (inactive)
5,CN(c1ccc(OCC(=O)OCC(=O)Nc2cccc([N+](=O)[O-])c2)cc1)S(=O)(=O)c1ccc(F)cc1,5.05% (inactive)
6,COC(=O)[C@]12C[C@H](CC(=O)NCc3cccc(C(F)(F)F)c3)C(=O)N(Cc3ccc4c(c3)OCO4)C1=C[C@H](COCc1ccccc1)O[C@@H]2C,4.24% (inactive)
7,O=C(COC(=O)c1cnccn1)Nc1cccc2ccccc12,-4.93% (inactive)
8,Cc1cccc(CS(=O)(=O)c2ncc(Cl)c(C(=O)Nc3ccc(F)cc3)n2)c1,62.1% (active)
9,Cc1ccc(S(=O)(=O)N(C)CC(=O)N2CCc3ccccc32)cc1,-6.78% (inactive)
10,CCOC(=O)[C@]12CCCCC/C=C\1N(Cc1ccc(OC)cc1)C(=O)[C@H]2CC(=O)N1CCOCC1,8.19% (inactive)
11,CC(CCN1CCC(C(O)(c2ccccc2)c2ccccc2)CC1)Oc1ccc(C(F)(F)F)cc1 (stereo unspecified),-7.91% (inactive)
12,CCNc1nc(NC(C)C)nc(OCCOC(=O)c2ccccc2)n1,-5.88% (inactive)
13,O=C(NCCC1=CCCCC1)C1CCN(S(=O)(=O)c2ccc(Cl)s2)CC1,-18.3% (inactive)
14,O=C1N=C2SCCN2/C1=C\c1c(Cl)cccc1Cl,4.12% (inactive)
15,O=C(NC1Cc2ccccc2C1)c1cc(COc2cccc(C(F)(F)F)c2)on1,11.1% (inactive)
16,Cc1noc(C)c1NC(=O)Nc1ccc2c(c1)C(=O)N([C@H](C)CO)C[C@H](C)[C@H](CN(C)Cc1ccncc1)OCCCC[C@@H](C)O2,5.48% (inactive)
17,Cc1ccc2nc(-c3ccc(Br)cc3)cn2c1,60.3% (active)
18,CS(=O)(=O)N1CCN=C1SCc1ccc(F)cc1,-10.1% (inactive)
19,CCCCOCCCNC(=O)C[C@H]1C[C@@]2(C(=O)OC)C(=C[C@H](C(C)(C)C)O[C@@H]2C)N(CCc2ccc(OC)c(OC)c2)C1=O,1.08% (inactive)
20,Cc1[nH]n(C(N)=S)c(=O)c1N=Nc1ccc(Cl)cc1Cl,-13.3% (inactive)
21,Cc1ccc(CS(=O)(=O)c2ncc(Cl)c(C(=O)Nc3nnc(C)s3)n2)cc1,64% (active)

row,Structure (SMILES),inhibition
1,CCOC(=O)C1C(=O)C=C(c2ccc(OC)cc2)CC1c1ccco1 (stereo unspecified),-4.74% (inactive)
2,COCc1[nH]nc2c1C(c1ccccc1)N(c1ccccc1)C2=O (stereo unspecified),13.8% (inactive)
3,CCC(C)CN1C(=O)CN(S(C)(=O)=O)CC1(C)C(=O)Nc1ccc2c(c1)OCCO2 (stereo unspecified),-21.3% (inactive)
4,Cc1ccc2nc(-c3ccccc3)c(CC3CCCCC3)n2c1,-25.6% (inactive)
5,Cc1ccc(-c2cn3cc(C)ccc3n2)cc1,72.6% (active)
6,CCOC(=O)C1=C(C)NC2=C(C(=O)CC(C)(C)C2)C1c1ccc2c(c1)OCO2 (stereo unspecified),11.6% (inactive)
7,Cc1sc2ncn(CC(=O)NCCCC(=O)NCc3ccc(F)cc3)c(=O)c2c1C,-10.8% (inactive)
8,COc1ccc(NC(=O)CCCN2C(=O)C(c3ccccc3)Oc3cccnc32)cc1 (stereo unspecified),2.65% (inactive)
9,CCOC(=O)C(C(=O)c1ccccc1)C(c1ccccc1)c1nccc2ccccc12 (stereo unspecified),14.8% (inactive)
10,N=c1n(CCc2ccccc2)c2ccccc2n1Cc1ccccc1F,2.8% (inactive)
11,CC1(C)CC(N2CCN(C(c3ccccc3)c3ccccc3)CC2)=CC(=[N+]2CCCCC2)C1,24.5% (inactive)
12,COc1ccc(/C=C/C(=O)NC(=S)N2CCCC(C(N)=O)C2)cc1 (stereo unspecified),-8.4% (inactive)
13,CCOC(=O)[C@]12CCCC=C1N(Cc1ccc(OC)cc1)C(=O)[C@@H]2CC(=O)NCc1cccs1,7.23% (inactive)
14,C#CCNC(=O)C[C@H]1C[C@@]2(C(=O)OC)C(=C[C@H](C(C)C)O[C@@H]2C2CC2)N(Cc2ccco2)C1=O,14.7% (inactive)
15,O=C(CSc1nnc(-c2ccccn2)n1-c1ccccc1)Nc1ccc2cn[nH]c2c1,-5.6% (inactive)
16,O=S1(=O)c2c(NCc3ccco3)cccc2Oc2ccccc2CN1Cc1cn(Cc2cccc(C(F)(F)F)c2)nn1,4.32% (inactive)
17,COCCn1c(C)cc(C(=O)COC(=O)CNC(=O)c2ccco2)c1C,-9.66% (inactive)
18,COc1cccc(N(C)C(=O)[C@@H](C)[C@@H](O)c2ccc3ccccc3c2)c1,-32.8% (inactive)
19,COc1ccc(N2c3ccccc3CN(Cc3ccccc3)[C@@H](C)[C@H]2Cc2ccc(-c3ccccc3)cc2)cc1,-9.73% (inactive)
